TROY NFkB inh: blocks TROY-dependent signaling in reporter cells; Q293 LMP1-TROYcd NF-kB luciferase reporter, 4 h; inhibition, % at 10 µM; hit rate 0.98% among 360,000;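 active means compounds whose plate-normalised and pattern-corrected inhibition of the luciferase reporter signal at the single screening dose is 50% or more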
HSP90 refold inh: HSP90 refolding inhibition in rabbit reticulocyte lysate. luciferase refolding luminescence, 3 h. inhibition, % at 5.6 µM. hit rate 0.91% among 290,000. AID 1789;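 active means inhibition above the screen-wide mean plus 3 SD, computed separately per campaign, cut at about 16% in these data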;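 further: 0% = DMSO wells and 100% = 60 µM geldanamycin wells; inhibitors lower the luminescence because luciferase stays unfolded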
aSyn UTR inh: 5' untranslated region of α-synuclein, MLPCN primary screen; alpha-synuclein 5'UTR reporter, inhibitor activity; inhibition, % (tested at 7.5 µM); hit rate 0.82% among 300,000; AID 1813; in the data active means inhibition above about 60%; inconclusive means no clear call, values can overlap the other calls;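 further: H4 neuroglioblastoma cells stably carrying SNCA 5'UTR luciferase fusion; 0% = DMSO wells and 100% = positive control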
HIF-2a block: HIF-2a inhibition. 786-0 RCC cells HIF-2a reporter, luciferase luminescence, overnight. inhibition, % at 18.8 µM. hit rate 0.72% among 360,000;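 active means inhibition of the luminescence signal of 40% or more relative to plate controls, in a single-dose primary screen at 18.75 µM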
TRAIL sens C8: sensitizes caspase-8 expressing cells to TRAIL. AID 624354. hit rate 1% among 360,000. inhibition (viability loss, TRAIL sensitization), % at 10 µM. NB7+C8 cells + TRAIL, ATPlite viability luminescence;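 active means compounds causing at least 50% loss of cell viability in the single-dose screen, relative to plate controls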
TWEAK Fn14 block: blocks TWEAK-Fn14 interaction in a reporter cell assay; TWEAK-stimulated Fn14 reporter cells, luciferase luminescence, 8 h; inhibition, % at 10 µM; hit rate 2% among 360,000; AID 1159606; in the data active means inhibition above about 50%
* marks the source's active call; other numbers are inactive results; ? = inconclusive; . = no result given. Shown are actives, neighbours in structure and some others; about 3.9% of the full set was active somewhere.

SMILES | TROY NFkB inh | HSP90 refold inh | aSyn UTR inh | HIF-2a block | TRAIL sens C8 | TWEAK Fn14 block
O=C(NCC1CCCN1S(=O)(=O)c1cccs1)c1cccc(F)c1 (configuration not stated) | 1 | . | -3 | 9 | -9 | 18
Cc1ccc(C(=O)Nc2cc(C)c(OCC(=O)N3CCOCC3)c(C)c2)cc1 | -105 | 8 | -57 | -173 | 83* | -15
Cc1cc(C(=O)CN2C(=O)C3CC=CCC3C2=O)c(C)n1-c1ccccc1 (configuration not stated) | -15 | 9 | 17 | -94 | 63* | 56*
CCc1nc2ccc(C(=O)NCc3cccs3)cn2c1N(C)Cc1nccs1 | -13 | . | . | 11 | -3 | -20
Brc1ccc(-c2cn3ccccc3n2)cc1 | -31 | 14 | -6 | -201 | 47* | 49
O=C(NCc1ccc(F)cc1F)[C@@H]1CCCN1C(=O)[C@@H]1CCCN1C(=O)c1cccc2ccccc12 | -4 | . | . | 7 | 7 | 14
COc1ccc(N=c2oc3ccc(OC)cc3cc2-c2nc3ccccc3[nH]2)cc1 | 12 | 1 | -32 | -192 | 43 | 49
O=C(NCc1ccncc1)[C@@H]1CCCN1C(=O)[C@H]1CCCN1C(=O)c1cccc2ccccc12 | -9 | . | . | 10 | 7 | 14
COc1cc(N/N=C/c2ccc(N(C)C)cc2)ncn1 | 43 | 16 | 24 | -43 | 77* | 60*
C/C(=N\Nc1ccc(Cl)c(C(=O)O)c1)c1cccc2ccccc12 | -32 | 2 | -5 | -35 | 13 | 0
COCC(=O)N[C@H]1C=C[C@@H](CC(=O)OC)O[C@@H]1CO | . | . | . | 6 | -9 | .
O=C(Nc1cccc(S(=O)(=O)N2CCCCC2)c1)c1ccc2c(=O)n3c(nc2c1)CCCCC3 | 55* | 4 | 0 | -6 | 36 | 71*
O=C(CC[C@H]1O[C@@H](n2cnc3c(NC(=O)c4ccccc4)ncnc32)[C@H](O)[C@@H]1O)NCC1CCCCC1 | 4 | . | . | 11 | -7 | -17
Cc1cccc2cc3c(N)c(C(=O)Nc4ccc(N5CCOCC5)cc4)sc3nc12 | 51* | -2 | 17 | -21 | 29 | 58*
Cc1n[nH]c(C)c1S(=O)(=O)Nc1ccc2c(c1)OCCO2 | 63* | 5 | -13 | 26 | -9 | 82*
CN1C/C(=C/c2ccncc2)C(=O)/C(=C/c2ccncc2)C1 | 9 | 3 | -50 | 18 | 12 | 8
COc1cc(Cl)c(C)cc1NC(=O)CN(C)C1CCS(=O)(=O)C1 (configuration not stated) | -1 | . | . | 12 | 5 | -4
COC(=O)[C@]12CCCCC=C1N(Cc1cccc3ccccc13)C(=O)[C@H](CC(=O)NCc1ccc(OC)c(OC)c1)C2 | 63* | . | . | -20 | 63* | 97*
O=[N+]([O-])c1cc(C(F)(F)F)cc([N+](=O)[O-])c1NCCNC(=S)Nc1ccc(Cl)c(Cl)c1 | 58* | 3 | 18 | 8 | 1 | 22
CN(C)CCCN(C(=O)c1ccc(C(=O)c2ccccc2)cc1)c1nc2cc3c(cc2s1)OCO3 | 9 | 5 | ? | -4 | 53* | -24
CCc1nc(N)nc(N)c1-c1ccc(Cl)c(N=[N+]=[N-])c1 | 15 | . | . | 29 | 83* | 0
COc1cc(/C=C2\SC(=O)N(CC(=O)Nc3ccccc3F)C2=O)cc(Cl)c1O | 54* | -2 | -9 | 18 | -2 | 18
Cc1cccc(-c2nnc(NC(=O)c3ccc(Cl)cc3)o2)c1 | -19 | -1 | -4 | 15 | 8 | 62*
COCCCN1C(=O)C(CC(=O)NC2CCCCC2)CC(C(=O)N2CCCCCC2)=C1C (configuration not stated) | 18 | . | . | -15 | -18 | 12
O=C(N/N=C/c1cccc(OC(=O)c2ccco2)c1)c1ccc(F)cc1 | -57 | -1 | -104 | -167 | 71* | -21
SMILES | TROY NFkB inh | HSP90 refold inh | aSyn UTR inh | HIF-2a block | TRAIL sens C8 | TWEAK Fn14 block
O=C(N/N=C/c1cccc2ccccc12)c1n[nH]c2c1CCCC2 | -10 | -1 | -22 | -113 | -12 | 20
NC(=O)CC(NC(=O)c1cccc(Br)c1)c1ccc(N2CCN(c3ccccn3)CC2)c([N+](=O)[O-])c1 (configuration not stated) | -6 | -3 | 31 | 81* | -7 | -2
CC(C)(C)CNC(=O)C1(C)CCN1C(=O)Cc1ccc(-c2ccccc2)cc1 (configuration not stated) | 6 | . | . | 15 | 3 | 67*
O=C(Nc1ccc(C(=O)NCCCN2CCCCC2)cc1)C1=CSCCO1 | -2 | -3 | -10 | 2 | -3 | -2
COc1ccccc1NC(=O)c1c(C)cc(=O)oc1C | -10 | 3 | 13 | -15 | 7 | 60*
CC1(C)CC(=O)c2sc(NC(=O)c3cccs3)nc2C1 | -27 | 5 | -59 | -51 | 85* | 54*
COc1cc(C(=O)Nc2nc(-c3ccc(C)cc3)cs2)ccc1OCC(=O)N1CCOCC1 | 57* | 3 | 9 | -2 | 4 | 46
Cc1ccc(-c2nc3cc(N)ccc3o2)cc1 | -12 | 9 | -7 | -75 | 70* | 70*
O=S1(=O)C[C@H](N2CCCC2)[C@@H](COCc2ccccc2)N1 | 10 | . | . | 20 | 7 | -1
Cc1ccc2nc(-c3ccc(SCC(=O)Nc4nc(C)cs4)nc3)[nH]c2c1 | -9 | 2 | -247 | -175 | 48 | 10
c1ccc(Oc2ncnc3oc(-c4ccccc4)cc23)cc1 | 3 | -10 | -8 | -31 | 1 | 96*
O=C(Nc1ccc(F)cc1)C(c1ccccc1OC(F)(F)F)N1CCN(C(=O)c2ccco2)CC1 (configuration not stated) | . | . | . | -6 | -23 | .
CC1(C(=O)NS(=O)(=O)C2CC2)CCCN(C(=O)c2ccccc2OC(F)(F)F)C1 (configuration not stated) | 14 | . | . | 6 | 2 | -11
COc1ccc(-c2cc(=Nc3ccc(C(=O)O)cc3)c3cc(C)ccc3o2)cc1 | -17 | 2 | 4 | -218 | 47 | 72*
CCn1cc(Cl)c(C(=O)Nc2ccc3c(c2)OCCO3)n1 | 19 | 4 | -59 | -171 | 52* | 47
CCc1ccc2c(c1)NC(=O)C2(C)Cc1ccccc1OC (configuration not stated) | 6 | . | . | 9 | 14 | 23
NC(=O)c1ccccc1N/C=C/C(=O)c1ccc(Cl)cc1Cl | -46 | 12 | 13 | -70 | 90* | 29
Clc1ccc(C(c2cccs2)N2CCNCC2)cc1 (configuration not stated) | -4 | . | . | 4 | 2 | 10
O=C(O)C1(O)C[C@@H](O)C(O)[C@H](O)C1 (some centres not stated) | -21 | . | . | 3 | 0 | -2
NC(=O)[C@@H]1CC2(CC(c3cccc(NC(=O)COc4ccc(Cl)cc4)c3)=NO2)CN1C(=O)COc1ccc(Cl)cc1 (some centres not stated) | 46 | . | 43 | -42 | 32 | 82*
COc1ccc(CN2C3CCCC2CC(NC(=O)Nc2ccccc2C)C3)cc1 (configuration not stated) | 13 | 6 | -9 | 18 | 34 | 62*
Cc1ccc2cccc(NC(=O)C(F)(F)F)c2n1 | -15 | 1 | -13 | 3 | -5 | -22
CN(C)S(=O)(=O)c1ccc(Cl)c(NC(=O)CNC2(C)CCS(=O)(=O)C2)c1 (configuration not stated) | -6 | . | . | 16 | -6 | 15
COc1ccc(-n2c(Cc3cccn3C)nnc2SCC(=O)Nc2ccc(C)c(Cl)c2)cc1 | -16 | -5 | 12 | -4 | 4 | 52*
Cc1c(/C=N\NC(=O)C2COc3ccccc3O2)c2ccccc2n1C (configuration not stated) | 23 | 5 | 102* | -30 | 9 | 16

Source: PubChem BioAssay
